Measurements as given in PubChem BioAssay (NCATS).
Results filed as inconclusive are left out. Entries that show only a call come without a potency. Active and inactive are the calls of the source. The call rests on the fitted dose curve; in most records, active means well fitted curve in the direction sought with a large enough effect; inconclusive means small, poorly fitted or top-dose-only effect, or another doubt; inactive means no such curve, though single readings can be large; an effect the other way counts as inactive or inconclusive.

Target: Cytochrome P450 3A4 (Homo sapiens) (UniProt P08684)
Sequence (P08684 whole entry, looked up): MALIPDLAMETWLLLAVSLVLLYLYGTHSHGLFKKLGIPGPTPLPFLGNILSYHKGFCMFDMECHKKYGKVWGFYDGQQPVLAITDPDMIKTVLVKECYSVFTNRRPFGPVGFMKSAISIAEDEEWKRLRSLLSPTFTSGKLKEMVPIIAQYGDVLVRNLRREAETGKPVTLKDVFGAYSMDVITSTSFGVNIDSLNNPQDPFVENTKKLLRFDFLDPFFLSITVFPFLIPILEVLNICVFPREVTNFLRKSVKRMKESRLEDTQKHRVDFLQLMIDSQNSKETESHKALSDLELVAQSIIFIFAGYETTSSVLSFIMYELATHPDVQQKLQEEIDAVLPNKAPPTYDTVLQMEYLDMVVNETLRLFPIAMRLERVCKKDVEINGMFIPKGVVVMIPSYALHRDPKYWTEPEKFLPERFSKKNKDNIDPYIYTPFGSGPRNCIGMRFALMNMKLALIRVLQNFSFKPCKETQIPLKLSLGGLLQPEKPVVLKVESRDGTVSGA
Assay: qHTS Assay for Inhibitors and Substrates of Cytochrome P450 3A4 (AID 884); further: nearly all actives have a fitted effect of over 50% in size; further: potency means the concentration at half of the fitted maximal effect
Settings: recombinant CYP3A4, Luciferin-PPXE luminescence; series mostly up to 57.1 µM
Method in brief: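 Luminescent readout of luciferin produced by CYP3A4 (20 nM) dealkylation of Luciferin-PPXE, 25 uM (its KM). NADPH-driven reaction ran 60 min at RT after 10 min compound preincubation; data scaled to 57 uM ketoconazole as 100% inhibition.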
In the case of `CS(=O)(=O)c1ccc(C2=C(c3ccccc3)C(=O)OC2)cc1`, the Potency is reported as “inactive”.
In the case of `Cc1cc2nc3c(=O)[nH]c(=O)nc-3n(CC(O)C(O)C(O)CO)c2cc1C` (stereo not drawn), the Potency is reported as “inactive”.
With `CC[C@H](C)C(=O)O[C@H]1C[C@H](O)C=C2C=C[C@H](C)[C@H](CC[C@@H](O)C[C@@H](O)CC(=O)O)[C@H]21` the Potency was “inactive”.
In the case of `Cc1cc(NC(=O)Nc2ccc(N(C)C)cc2)c2cc(F)cc(F)c2n1`, the Potency is reported as 6.31 µM (active).
With `CN1C(=O)C(Cc2c[nH]c3ccccc23)NC1=S` (stereo not drawn) the Potency was 6.31 µM (active).
For `CC(NCCc1ccc(O)cc1)C(O)c1ccc(O)cc1` (stereo not drawn), the Potency was “inactive”.
In the case of `COC1CCC(C(=O)c2ccc3nc4c(cc3c2)CCCO4)CC1` (stereo not drawn), the Potency is reported as “inactive”.
For `COc1ccc2cc1Oc1ccc(cc1)C[C@H]1c3cc(c(OC)cc3CCN1C)Oc1c(OC)c(OC)cc3c1[C@H](C2)N(C)CC3`, the Potency was “inactive”.

Target: Cytochrome P450 3A4 (Homo sapiens) (UniProt P08684)
Assay: qHTS Assay for Activators of Cytochrome P450 3A4 (AID 885); further: nearly all actives have a fitted effect of over 65% in size; further: potency means the concentration at half of the fitted maximal effect
Settings: recombinant CYP3A4, Luciferin-PPXE luminescence, 60 min; series mostly up to 57.1 µM
Method in brief: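 Luminescent readout of luciferin formed from 25 uM Luciferin-PPXE (KM level) by 20 nM CYP3A4 in 200 mM KPO4, with 60 min NADPH-driven reaction at room temperature after 10 min compound exposure. Ketoconazole (57 uM) defined 100% inhibition.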
In the case of `CC1(C)OC2CC3C4CC(F)C5=CC(=O)C=CC5(C)C4C(O)CC3(C)[C@]2(C(=O)CO)O1` (stereo partly drawn), the Potency is reported as “inactive”.
For `CN(C)c1ccccc1CN1CCCN(Cc2ccccc2N(C)C)C1c1ccncc1`, the activity change, positive = activation was -30.9% [at 11.4 µM] (inactive).
For `Cc1cc(NC(=O)Nc2ccc(N(C)C)cc2)c2cc(F)cc(F)c2n1`, the Potency was “inactive”.
With `CN1C(=O)C(Cc2c[nH]c3ccccc23)NC1=S` (stereo not drawn) the Potency was “inactive”.
For `CCCCC(C=O)NC(=O)C(CC(C)C)NC(=O)OCc1ccccc1` (stereo not drawn), the Potency was “inactive”.
With `O=c1cc(-c2ccc(O)c(O)c2)oc2cc(O)cc(O)c12` the Potency was “inactive”.
For `COC1CCC(C(=O)c2ccc3nc4c(cc3c2)CCCO4)CC1` (stereo not drawn), the Potency was 5.01 µM (active).
With `Cc1ccc2c(c1)C(=O)[C@]1(O)CCN(c3ccccc3)C1=N2` the Potency was “inactive”.

Target: Cytochrome P450 2D6 (Homo sapiens) (UniProt P10635)
Sequence (P10635 whole entry, looked up): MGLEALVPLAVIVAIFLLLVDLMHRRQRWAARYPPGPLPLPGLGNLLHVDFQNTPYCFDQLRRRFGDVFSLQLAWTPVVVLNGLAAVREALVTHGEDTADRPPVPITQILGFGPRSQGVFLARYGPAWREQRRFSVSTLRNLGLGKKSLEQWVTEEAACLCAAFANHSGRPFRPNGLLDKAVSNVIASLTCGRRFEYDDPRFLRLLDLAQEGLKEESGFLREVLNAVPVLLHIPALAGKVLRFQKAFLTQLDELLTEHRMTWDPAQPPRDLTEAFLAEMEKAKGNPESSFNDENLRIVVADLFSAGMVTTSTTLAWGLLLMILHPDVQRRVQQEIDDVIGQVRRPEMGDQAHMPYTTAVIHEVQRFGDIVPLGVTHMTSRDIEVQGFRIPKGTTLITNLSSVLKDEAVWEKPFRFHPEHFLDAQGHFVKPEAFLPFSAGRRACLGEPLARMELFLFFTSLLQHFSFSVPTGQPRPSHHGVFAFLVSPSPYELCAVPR
Assay: qHTS Assay for Inhibitors and Substrates of Cytochrome P450 2D6 (AID 891); further: potency means the concentration at half of the fitted maximal effect; nearly all actives have a fitted effect of over 60% in size
Settings: recombinant CYP2D6, luciferin-ME EGE luminescence
Method in brief: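 Luminescent read-out of luciferin formed by 5 nM human CYP2D6 demethylating 30 uM Luciferin-ME EGE (Km level) over 60 min at room temperature after NADPH regeneration addition. Data normalized to full inhibition by 1.43 uM quinidine.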
With `CN(C)c1ccccc1CN1CCCN(Cc2ccccc2N(C)C)C1c1ccncc1` the Potency was 1.26 µM (active).
In the case of `CN(C)CCN(Cc1ccc(Cl)cc1)c1ccccn1`, the Potency is reported as 0.02 µM (active).
In the case of `CN1CCN2c3ncccc3Cc3ccccc3C2C1` (stereo not drawn), the Potency is reported as 0.501 µM (active).

System: not listed separately
Assay: Confirmation and Secondary Assay for Modulators of Hemoglobin Beta Chain Splicing at IVS2 654 locus (AID 910);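 further: HeLa cells stably carrying EGFP split by mutant beta-globin IVS2-654 intron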
Settings: HeLa EGFP-654 splicing reporter, GFP fluorescence, 48 h; series mostly up to 46.1 µM
Method in brief: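 HeLa cells stably expressing EGFP interrupted by β-globin IVS2-654 intron, seeded overnight in Opti-MEM/2% FCS, then treated 2 days at 37 °C. Restored splicing read as total peak GFP intensity per well by laser scanning cytometry (488 nm excitation, 500–520 nm emission); 500 nM antisense PNA as control.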
For `CS(=O)(=O)c1ccc(C2=C(c3ccccc3)C(=O)OC2)cc1`, the outcome was “inactive”.
With `CC1(C)OC2CC3C4CC(F)C5=CC(=O)C=CC5(C)C4C(O)CC3(C)[C@]2(C(=O)CO)O1` (stereo partly drawn) the outcome was “inactive”.
With `OC(c1cc(C(F)(F)F)nc2c(C(F)(F)F)cccc12)C1CCCCN1` (stereo not drawn) the outcome was “inactive”.
For `CC(NCCc1ccc(O)cc1)C(O)c1ccc(O)cc1` (stereo not drawn), the outcome was “inactive”.
In the case of `COc1ccnc(CS(=O)c2nc3ccc(OC(F)F)cc3[nH]2)c1OC` (stereo not drawn), the outcome is reported as “inactive”.
For `NCC1CCC(C(=O)O)CC1` (stereo not drawn), the outcome was “inactive”.
In the case of `COc1ccc2ccc(=O)oc2c1CC=C(C)C`, the outcome is reported as “inactive”.
In the case of `CCC(c1ccc(O)cc1)C(CC)c1ccc(O)cc1` (stereo not drawn), the outcome is reported as “inactive”.
In the case of `O=C1C(CCC(O)c2ccc(F)cc2)C(c2ccc(O)cc2)N1c1ccc(F)cc1` (stereo not drawn), the outcome is reported as “inactive”.
